Measured values published in PubChem BioAssay AID624086 (Broad Institute, 2012).
Activity calls are given as the source filed them.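 How the source made its calls: active means fitted half-maximal effect concentration at or below the top concentration tested; inactive means the rest.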

assay: TCF/LEF reporter activation, dose response, orthogonal assay for GSK3b inhibitor project, cell-based, HEK293T, firefly luciferase, dry powder (AID 624086); conditions: 24 h; series mostly up to 26 µM; activity change, negative = inhibition: at the top concentration

Activity change, negative = inhibition, inactive:
COc1ccccc1C1C2=C(CC(C)(C)CC2=O)Nc2ccccc21 (configuration not stated) 0.0477%
COc1ccccc1[C@H]1C2=C(CC(C)(C)CC2=O)Nc2n[nH]c(C(F)(F)F)c21 -2.25%
Cc1[nH]nc2c1[C@@H](c1cccs1)C1=C(CC(C)(C)CC1=O)N2 0%
Cc1[nH]nc2nc3c(c(-c4cccs4)c12)C(=O)CC(C)(C)C3 1.45%
CC1(C)CC(=O)C2=C(C1)Nc1n[nH]c(C(F)(F)F)c1C2c1cc(F)ccc1OC(F)(F)F (configuration not stated) 3.06%
Cc1[nH]nc2c1C(C1CC1)C1=C(CC(C)(C)CC1=O)N2 (configuration not stated) -0.118%
Cc1[nH]nc2nc3c(c(-c4ccccc4)c12)C(=O)CC(C)(C)C3 -1.12%
COc1ccc(-c2nn(-c3ccccc3)cc2C(=O)N(C)C)cc1 0%
COc1cccc(C2C3=C(CC(C)(C)CC3=O)Nc3n[nH]c(C)c32)c1 (configuration not stated) -1.76%
Cc1[nH]nc2c1C(c1ccc3c(c1)OCO3)C1=C(CC(C)(C)CC1=O)N2 (configuration not stated) 0%
COc1ccccc1/C=C1\C(=O)CC(C)(C)CC1=Nc1cc(C(F)(F)F)[nH]n1 0%
Cc1[nH]nc2c1C(C)C1=C(CC(C)(C)CC1=O)N2 (configuration not stated) -0.0284%
COc1ccccc1C1C2=C(CC3(CCCCC3)CC2=O)Nc2n[nH]c(C)c21 (configuration not stated) -0.39%
COc1ccc(-c2nn(-c3ccccc3)cc2CO)cc1 1.06%
CNC(=O)c1cn(-c2ccccc2)nc1-c1ccc(OC)cc1 5.1%
COc1ccccc1C1C2=C(CCC(C)(C)C2=O)Nc2n[nH]c(C)c21 (configuration not stated) -0.321%
CC(C)c1ccc(-c2nn(-c3ccccc3)cc2/C=N/O)cc1 0%
CC1(C)CC(=O)/C(=C\c2cccc(F)c2C(F)(F)F)C(=Nc2cc(C(F)(F)F)[nH]n2)C1 3.06%
COc1ccc(-c2nn(-c3ccccc3)cc2/C=N/O)cc1OC -1.01%
Cc1[nH]nc2c1C(c1ccc(C(F)(F)F)cc1)C1=C(CC(C)(C)CC1=O)N2 (configuration not stated) -0.0415%
Cc1[nH]nc2c1C(c1cccnc1)C1=C(CC(C)(C)CC1=O)N2 (configuration not stated) -11.7%
COc1ccccc1C1C(C(C)=O)=C(C)Nc2n[nH]c(C)c21 (configuration not stated) -1.13%
CC1(C)CC(=O)C2=C(C1)Nc1n[nH]c(C(F)(F)F)c1C2c1ccc(F)cc1C(F)(F)F (configuration not stated) -0.562%
Cc1[nH]nc2c1C(c1ccc(Cl)s1)C1=C(CC(C)(C)CC1=O)N2 (configuration not stated) 0%
Cc1[nH]nc2c1C(c1cccs1)C1C(=O)CC(C)(C)CC1=N2 (configuration not stated) -1.06%
COc1ccccc1[C@@H]1C2=C(CC(C)(C)CC2=O)Nc2n[nH]c(C)c21 -0.562%
CC1(C)CC(=O)/C(=C\c2ccccc2C(F)(F)F)C(=Nc2cc(C(F)(F)F)[nH]n2)C1 6.12%
Cc1[nH]nc2c1[C@H](c1cccs1)C1=C(CC(C)(C)CC1=O)N2 0%
COc1ccc(C2C3=C(CC(C)(C)CC3=O)Nc3n[nH]c(C)c32)cc1 (configuration not stated) 0%
COc1ccccc1C1C2=C(CC(C)(C)CC2=O)Nc2n[nH]c(C(C)C)c21 (configuration not stated) -0.468%
CC1(C)CC(=O)C2=C(C1)Nc1n[nH]c(C(F)(F)F)c1C2c1cc(F)ccc1C(F)(F)F (configuration not stated) 1.02%
O/N=C/c1cn(-c2ccccc2)nc1-c1ccc(F)cc1 -4.44%
